About 83,000 compounds went through this panel and 20% of them were active in at least one assay; those are over-represented in the sample as a whole.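 For each line, cells grew in 96-well plates with the test compound present at a single concentration for 48 hours.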 Values without a mark were called inactive. Active and inactive are the calls of the source. The calls were made as follows: active = growth percent below 10; inactive = the rest.

Holding throughout (experiment): NCI-60 one-dose screen, 48 h (100 = growth as untreated, 0 = no growth, -100 = all killed)
Conditions in all cases: 10 µM unless noted

In test [1] the test system is SK-MEL-2 melanoma.
Test [2] relates to EKVX NSCLC.
Test [3] has as its system SN12C renal.
The test system of test [4] is UO-31 renal.
Test [5] relates to TK-10 renal.
The test system of test [6] is ACHN renal.
Test [7] concerns CAKI-1 renal.
For test [8], the system named is A498 renal.
Test [9] has as its system CCRF-CEM leukemia.
For test [10], the system named is MOLT-4 leukemia.

As to `C1CCC(N2CN3c4nonc4N4CN(C5CCCCC5)CN5c6nonc6N(C2)C3C45)CC1` (stereo not given), the growth in test [1] is 102%; in test [2] it was 82.4%; in [3], 92.4%; in test [4] it was 71.9%; in test [5], 102%; in test [6], 103%. Moreover, the growth is 84.9% in [7], 92.9% in [8], 51% in test [9] and 91.8% in [10].

On to `Cn1cc(-c2csc(-c3cn(CCCN4CCOCC4)c4ccc(F)cc34)n2)c2cccnc21`, for which the growth was 86.3% in test [1]; 63% in [2]; 78.5% in test [3]; 50.2% in test [4]; 75.1% in [5]; 63.8% in [6]. For the same compound, the growth in test [7] was 79%; in [8], 36.1%; in test [9], 36.4%; in [10] it was 32.1%.

With `Cc1c2ccccc2nc2cc3c(cc12)[C@H]1CC[C@]2(C)C(=O)CC[C@H]2[C@@H]1CC3`, the growth was 103% in test [1]; 91.5% in [2]; 95.4% in [3]; 74% in test [4]; 111% in test [5]; 95% in test [6]. Also, the growth in [7] is 73.7%; in test [8], 104%; in test [9], 97.4%; in [10], 80.8%.

Regarding `COc1c2c(cc3c1C(=O)N[C@@H]1[C@@H](O)[C@@H](O)[C@H](O)C[C@@H]31)OCCO2`, the growth was 100% in test [1]; 98.2% in test [2]; 103% in test [3]; 86.4% in test [4]; 95.7% in test [5]; 103% in test [6]. Moreover, the growth in test [7] is 94%; in [8], 104%; in test [9], 105%; in test [10], 99.6%.

Consider `C=CN(C(=O)N1CCN(c2cc3c(cc2F)c(=O)c(C(=O)O)cn3C2CC2)CC1)c1nc(-c2ccccc2)cs1`, for which the growth in test [1] is 88.3%; in [2] it was 109%; in test [3] it was 92.8%; in test [4], 84.7%; in [5] it was 105%; in [6], 91.1%. Also, the growth in test [7] was -82.3% (active); in [8], 76%; in test [9], 93.2%; in test [10], 88.2%.

Regarding `COc1ccc2[nH]cc(-c3nonc3-c3c[nH]c4ccc(Br)cc34)c2c1`, the growth was 73.1% in test [1]; 29.9% in test [2]; 67.7% in test [3]; 36.5% in test [4]; 49.9% in [5]; 38.7% in [6]. The growth is 24.8% in [7], 51.4% in test [8], 38.6% in test [9] and 28.3% in test [10].

`Cc1ccc(S(=O)(=O)OCC#CCOS(=O)(=O)c2ccc(C)cc2)cc1`: the growth in [1] was 66.4%; in [2], 60.9%; in test [3] it was 64.1%; in test [4], -87.1% (active); in test [5], 101%; in test [6] it was 49.5%. Further, the growth in test [7] is -82.9% (active); in test [8], 85.9%; in test [9], 7.43% (active); in [10], 46.3%.

Take `COc1cc(N2C(=O)[C@H](Cl)C2c2ccc(SC)cc2)cc(OC)c1OC` (stereo not given in full): the growth was 44.6% in test [1]; 28.6% in test [2]; 31.8% in test [3]; 40.6% in test [4]; 49.1% in test [5]; 30.3% in test [6]. Besides, the growth was 24.3% in test [7], -7.35% (active) in test [8], 11.4% in test [9] and 7.86% (active) in test [10].

Consider `O=C(CN1C(=O)S/C(=C\C(Cl)=C\c2ccccc2)C1=O)NC1CCS(=O)(=O)C1` (stereo not given), for which the growth in test [1] is 85%; in [2], 82.4%; in test [3], 79.7%; in [4] it was 65.6%; in test [5], 64%; in [6], 46.8%. Also, the growth was 78.1% in test [7], 99.7% in test [8], 12.3% in test [9] and 40.7% in test [10].

On to `O=C(Nc1ncc(Cc2ccccc2)s1)c1sc2ccccc2c1Cl`, for which the growth is 20.8% in test [1]; 30.2% in [2]; 39.5% in test [3]; 39% in test [4]; 38.8% in test [5]; 39.8% in [6]. Also, the growth in test [7] was 29.5%; in test [8], 15.1%; in [9] it was 18.8%; in test [10], 31.4%.

Regarding `COc1ccc(-c2nc(SCC(=O)Nc3nc4ccc(C)cc4s3)[nH]c(=O)c2C#N)cc1OC`, the growth was 115% in test [1]; 97% in test [2]; 95.9% in [3]; 61% in [4]; 164% in test [5]; 96.3% in test [6]. The growth is 74.7% in test [7], 102% in [8], 110% in test [9] and 99.4% in test [10].

With `Cn1c(C#N)ccc1-c1ccc(F)c(NC(=O)c2ccc(F)cc2)c1`, the growth was 60.3% in [1]; 82.2% in test [2]; 82.2% in test [3]; 64% in [4]; 86% in test [5]; 84.4% in test [6]. Further, the growth is 73.9% in test [7], 73.3% in [8], 68.8% in test [9] and 47.6% in test [10].

As for `Nc1cc(Br)cc2c1[nH]c(=O)c1ccccc12`, the growth was 112% in test [1]; 82% in test [2]; 88.6% in test [3]; 81.4% in [4]; 104% in test [5]; 102% in [6]. Besides, the growth in [7] was 82.5%; in [8], 92.5%; in test [9], 93.2%; in test [10] it was 80.5%.

`O=C(/C=C/c1cccc(Oc2ccccc2)c1)c1ccc(Nc2nc(Nc3ccc(F)cc3)nc(Nc3ccc(Cl)cc3)n2)cc1`: the growth in [1] was 69.1%; in test [2], 106%; in test [3] it was 123%; in [4], 91.8%; in test [5] it was 130%; in test [6], 98.6%. Also, the growth is 104% in test [7], 113% in test [8], 116% in test [9] and -35.6% (active) in test [10].

Consider `CC(C)(Sc1cc(C(C)(C)C)c(O)c(C(C)(C)C)c1)Sc1cc(C(C)(C)C)c(OC(=O)CCC(=O)O)c(C(C)(C)C)c1`, for which the growth was 23.4% in [1]; 44.1% in [2]; 34.2% in test [3]; 33.2% in [4]; 60.5% in test [5]; 44.5% in test [6]. The growth in test [7] was 54.5%; in test [8], 63.6%; in test [9], 35.8%; in test [10], 73.3%.

Turning to `c1ccc(Cn2cc3c(c2-c2ccccc2)CCc2cnoc2-3)cc1`, the growth in test [1] is 93.4%; in test [2] it was 80.1%; in test [3] it was 101%; in [4] it was 80.1%; in test [5], 101%; in [6], 101%. In addition, the growth in [7] was 84.1%; in test [8], 54%; in test [9], 48.3%; in [10], 58.5%.

As for `CC(C)(C)c1ccc(S(=O)(=O)Oc2ccc(-c3sc4cc(OS(=O)(=O)c5ccc(C(C)(C)C)cc5)ccc4c3C(=O)c3ccc(OCCN4CCCCC4)cc3)cc2)cc1`, the growth was 89.9% in [1]; 83.8% in test [2]; 98.9% in [3]; 74.6% in [4]; 90.4% in [5]; 98.1% in test [6]. Also, the growth is 95.7% in test [7], 105% in test [8], 93.4% in test [9] and 95.7% in test [10].

With `COc1cc(-c2ccc[nH]2)[nH]c1/C=C1\N=C(C)C(CC(=O)OCC(C)(C)C)=C1C`, the growth is -60.4% (active) in test [1]; -69.3% (active) in test [2]; -75% (active) in test [3]; -86.5% (active) in test [4]; -89.9% (active) in test [5]; -83.2% (active) in [6]. For the same compound, the growth in test [7] was -78.8% (active); in test [8], -89.9% (active); in [9] it was -16.5% (active); in test [10], -37% (active).

The record behind these values is PubChem BioAssay (NCI).
